# Measurements taken from PubChem BioAssay (NCI).
# This is part of a sample that, as a whole, favours compounds with a hit. Of some 83,000 tested, about 20% had one in any assay.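 Method: cells in 96-well plates; compound added at one concentration; 48 h incubation; percent growth measured; values under 10 scored active.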 The source made the active and inactive calls.
# Test system: SK-MEL-5 melanoma
# Assay: NCI-60 one-dose screen, 48 h (100 = growth as untreated, 0 = no growth, -100 = all killed)
# Conditions: 10 µM unless noted
row,Compound,growth
1,O=C(NC(=S)Nc1cccc(NC(=S)NC(=O)c2ccccc2)c1)c1ccccc1,80% (inactive)
2,COc1cc(C(=O)Nc2ccc(-c3nc4ccccc4[nH]3)cc2)cc(OC)c1OC,65.7% (inactive)
3,CN(C)c1ccc(N=Cc2ccc(N3CCOCC3)cc2)cc1,82% (inactive)
4,Cc1ccc(C)c(-c2csc(Nc3ccc(C)c(C)c3)n2)c1,-92.3% (active)
5,COc1ccc(-c2nsc3c2NC(=O)CC3c2ccsc2)cc1 (stereo not drawn),22% (inactive)
6,O=C(NCCCN1CCC(N2CCCCC2)CC1)C1=Cc2cc(Br)ccc2OC1,68% (inactive)
7,CN1CCN(Cc2ccc(C(=O)Nc3cncc(C#Cc4cnc5cccnn45)c3)cc2C(F)(F)F)CC1,74.3% (inactive)
8,Cc1ccccc1CNC(=O)C1CN(c2ccc(Cl)cc2)N(c2ccc(Cl)cc2)C1=O (stereo not drawn),86.2% (inactive)
9,Cc1sc2ncn(CC(=O)Nc3ccc(S(N)(=O)=O)cc3)c(=O)c2c1C,99.3% (inactive)
10,Fc1cccc(COc2ccc(Nc3ncnc4onc(-c5ccccc5)c34)cc2)c1,19.2% (inactive)
11,Clc1ncccc1Nc1ccc2nnc(-c3ccncc3)n2n1,104% (inactive)
12,CCc1ccc(CNCC(O)c2ccccc2)cc1 (stereo not drawn),68.6% (inactive)
13,COc1ccc2oc(=O)cc(Cn3cc(Cn4cnc5c4c(=O)n(C)c(=O)n5C)nn3)c2c1,98.9% (inactive)
14,COc1ccc(N(C)c2nc(N)nc3sc4c(c23)CCCC4)cc1,-24.9% (active)
15,O=C(NCc1ccccc1)C1CN(c2ccc(Cl)cc2)N(c2ccc(Cl)cc2)C1=O (stereo not drawn),83.3% (inactive)
16,COc1ccc(C2NCCc3c2[nH]c2ccccc32)cc1CN1CCN(c2ccc(F)cc2)CC1 (stereo not drawn),-40.7% (active)
17,CNCCNc1nc2ccccc2c2c(=O)c3cccc(OC)c3sc12,57.9% (inactive)
18,COc1cc(/C=C/C(=O)c2ccc(Cl)cc2)cc(CN2CCCCC2)c1O,90.7% (inactive)
19,COc1ccc(-n2c(C(O)c3ccccc3)nn(CN3CCOCC3)c2=S)cc1 (stereo not drawn),112% (inactive)
20,O=C(c1nc2ccccc2[nH]1)C1C(c2cccc([N+](=O)[O-])c2)C2CC3CCCCC3N2[C@@]12C(=O)Nc1cc(Cl)ccc12 (stereo partly drawn),45.4% (inactive)

row,Compound,growth
1,NC(CCl)=NCCC[C@H](N)C(=O)O,93.1% (inactive)
2,CCOC(=O)c1ccc2[nH]c(-c3ccccc3)cc(=O)c2c1,103% (inactive)
3,COc1ccc(-c2nsc3c2NC(=O)CC3c2cccc(OC)c2)cc1 (stereo not drawn),31.6% (inactive)
4,CCN(CC)CCCNc1ccnc2cc3ccccc3cc12,50.6% (inactive)
5,Cn1cc([C@@H]2Nc3ccc4[nH]ncc4c3[C@H]3[C@H]4CCC(C4)[C@H]32)c(C(F)(F)F)n1,30.5% (inactive)
6,CCOC(=O)C1(C(=O)OCC)N=C(c2ccccc2)C=C1c1ccccc1,90.1% (inactive)
7,COc1ccccc1N1C(=N)S/C(=C\c2ccc(OCc3ccccc3F)cc2)C1=O,92.5% (inactive)
8,O=C(c1ccccc1)N(CCc1ccc(Cl)cc1)C(=S)N(C(=O)c1ccccc1)c1ccccc1,95.9% (inactive)
9,COc1ccc(Nc2cc(C)nc(NCc3ccccc3)n2)cc1,61.9% (inactive)
10,COc1ccc(C(=O)C2CC2c2ccc(Cl)cc2)cc1 (stereo not drawn),96.7% (inactive)
11,CCOC(=O)c1c2c(c(C)n1Cc1ccc(OC)cc1)-c1oncc1CC2,98.1% (inactive)
12,Cc1ccc2cc3c(N)c4c(C)ccc(C)c4nc3nc2c1,11.8% (inactive)
13,O=C1Nc2ccccc2/C1=C/c1ccc[nH]1,58.7% (inactive)
14,COc1ccc(Cn2cc(Cn3c(=O)c(-c4nc5ccccc5[nH]4)cc4ccccc43)nn2)c(OC)c1OC,5.92% (active)
15,CCOc1cc2c(cc1OCC)C(c1cc(C)c(O)c(C)c1)NCC2 (stereo not drawn),99.9% (inactive)
16,C=C(C)CCC(C)N1CCC(N2CCC(C(=O)NCCc3ccccc3)CC2)CC1 (stereo not drawn),10.9% (inactive)
17,COc1ccc(/C=C2\SC(=Nc3ccccc3)NC2=O)cc1,-97.2% (active)
18,CN1C(=O)N(C)C2(c3ccccc3)OC(=S)NC12c1ccccc1 (stereo not drawn),104% (inactive)
19,O=NN(Cc1cccnc1)C(=O)NC1CCCCC1,102% (inactive)

# Test system: UACC-62 melanoma
# Assay: as above
# Conditions: 10 µM unless noted
row,Compound,growth
1,O=C(NC(=S)Nc1cccc(NC(=S)NC(=O)c2ccccc2)c1)c1ccccc1,67% (inactive)
2,COc1cc(C(=O)Nc2ccc(-c3nc4ccccc4[nH]3)cc2)cc(OC)c1OC,47.2% (inactive)
3,CN(C)c1ccc(N=Cc2ccc(N3CCOCC3)cc2)cc1,84.8% (inactive)
4,Cc1ccc(C)c(-c2csc(Nc3ccc(C)c(C)c3)n2)c1,49.2% (inactive)
5,COc1ccc(-c2nsc3c2NC(=O)CC3c2ccsc2)cc1 (stereo not drawn),24.9% (inactive)
6,O=C(NCCCN1CCC(N2CCCCC2)CC1)C1=Cc2cc(Br)ccc2OC1,53.6% (inactive)
7,CN1CCN(Cc2ccc(C(=O)Nc3cncc(C#Cc4cnc5cccnn45)c3)cc2C(F)(F)F)CC1,74.2% (inactive)
8,Cc1ccccc1CNC(=O)C1CN(c2ccc(Cl)cc2)N(c2ccc(Cl)cc2)C1=O (stereo not drawn),60.8% (inactive)
9,Cc1sc2ncn(CC(=O)Nc3ccc(S(N)(=O)=O)cc3)c(=O)c2c1C,96.5% (inactive)
10,Fc1cccc(COc2ccc(Nc3ncnc4onc(-c5ccccc5)c34)cc2)c1,23.5% (inactive)
11,Clc1ncccc1Nc1ccc2nnc(-c3ccncc3)n2n1,106% (inactive)
12,CCc1ccc(CNCC(O)c2ccccc2)cc1 (stereo not drawn),84.5% (inactive)
13,COc1ccc2oc(=O)cc(Cn3cc(Cn4cnc5c4c(=O)n(C)c(=O)n5C)nn3)c2c1,91.7% (inactive)
14,COc1ccc(N(C)c2nc(N)nc3sc4c(c23)CCCC4)cc1,42.9% (inactive)
15,O=C(NCc1ccccc1)C1CN(c2ccc(Cl)cc2)N(c2ccc(Cl)cc2)C1=O (stereo not drawn),58.7% (inactive)
16,COc1ccc(C2NCCc3c2[nH]c2ccccc32)cc1CN1CCN(c2ccc(F)cc2)CC1 (stereo not drawn),12.5% (inactive)
17,CNCCNc1nc2ccccc2c2c(=O)c3cccc(OC)c3sc12,44.4% (inactive)
18,COc1cc(/C=C/C(=O)c2ccc(Cl)cc2)cc(CN2CCCCC2)c1O,87.4% (inactive)
19,COc1ccc(-n2c(C(O)c3ccccc3)nn(CN3CCOCC3)c2=S)cc1 (stereo not drawn),95.8% (inactive)
20,O=C(c1nc2ccccc2[nH]1)C1C(c2cccc([N+](=O)[O-])c2)C2CC3CCCCC3N2[C@@]12C(=O)Nc1cc(Cl)ccc12 (stereo partly drawn),33.5% (inactive)

row,Compound,growth
1,NC(CCl)=NCCC[C@H](N)C(=O)O,91.5% (inactive)
2,CCOC(=O)c1ccc2[nH]c(-c3ccccc3)cc(=O)c2c1,101% (inactive)
3,COc1ccc(-c2nsc3c2NC(=O)CC3c2cccc(OC)c2)cc1 (stereo not drawn),41.5% (inactive)
4,CCN(CC)CCCNc1ccnc2cc3ccccc3cc12,69.8% (inactive)
5,Cn1cc([C@@H]2Nc3ccc4[nH]ncc4c3[C@H]3[C@H]4CCC(C4)[C@H]32)c(C(F)(F)F)n1,30.4% (inactive)
6,CCOC(=O)C1(C(=O)OCC)N=C(c2ccccc2)C=C1c1ccccc1,82% (inactive)
7,COc1ccccc1N1C(=N)S/C(=C\c2ccc(OCc3ccccc3F)cc2)C1=O,63.7% (inactive)
8,O=C(c1ccccc1)N(CCc1ccc(Cl)cc1)C(=S)N(C(=O)c1ccccc1)c1ccccc1,94.5% (inactive)
9,COc1ccc(Nc2cc(C)nc(NCc3ccccc3)n2)cc1,69.3% (inactive)
10,COc1ccc(C(=O)C2CC2c2ccc(Cl)cc2)cc1 (stereo not drawn),84.9% (inactive)
11,CCOC(=O)c1c2c(c(C)n1Cc1ccc(OC)cc1)-c1oncc1CC2,110% (inactive)
12,Cc1ccc2cc3c(N)c4c(C)ccc(C)c4nc3nc2c1,-73% (active)
13,O=C1Nc2ccccc2/C1=C/c1ccc[nH]1,97.7% (inactive)
14,COc1ccc(Cn2cc(Cn3c(=O)c(-c4nc5ccccc5[nH]4)cc4ccccc43)nn2)c(OC)c1OC,23.2% (inactive)
15,CCOc1cc2c(cc1OCC)C(c1cc(C)c(O)c(C)c1)NCC2 (stereo not drawn),91.3% (inactive)
16,C=C(C)CCC(C)N1CCC(N2CCC(C(=O)NCCc3ccccc3)CC2)CC1 (stereo not drawn),68.9% (inactive)
17,COc1ccc(/C=C2\SC(=Nc3ccccc3)NC2=O)cc1,-91% (active)
18,CN1C(=O)N(C)C2(c3ccccc3)OC(=S)NC12c1ccccc1 (stereo not drawn),92.5% (inactive)
19,O=NN(Cc1cccnc1)C(=O)NC1CCCCC1,110% (inactive)
